Source: PubChem (National Center for Advancing Translational Sciences (NCATS))
HT1080NT lethal: qHTS for induction of synthetic lethality in tumor cells producing 2HG: qHTS for the HT-1080-NT fibrosarcoma cell line; HT-1080-NT fibrosarcoma viability, CellTiter-Glo ATP luminescence, 48 h; Potency, µM (doses to about 46.1 µM), inactives show top-dose activity, negative = less viability, hits mostly cytotoxic; 360,000 compounds, 1.6% hits;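 further: NT is the 2HG producing partner of a matched IDH1 knockdown line; potency means the concentration at half of the fitted maximal effect; 0% = DMSO-treated cells and -100% = media-only wells without cells; nearly all actives have a fitted effect of over 55% in size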
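Compounds were tested in concentration-response format on HT-1080-NT cells for 48 hours at 37 degrees C. Cell viability came from CellTiter-Glo luminescence; curves were classified by r2, response magnitude and activity.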
ALOX12 inh: Primary qHTS assay for inhibitors of human arachidonate 12S-lipoxygenase (ALOX12): Round 2 | AID 1671190, 2021 | Potency, µM (titrated, usually from 108 µM), for inactives: at the top dose activity change, negative = inhibition, hits mostly inhibitors | purified 12hLO, xylenol orange hydroperoxide absorbance | 580,000 compounds, 1.1% hits; further: potency means the concentration at half of the fitted maximal effect
Target sequence (P18054 whole entry, looked up): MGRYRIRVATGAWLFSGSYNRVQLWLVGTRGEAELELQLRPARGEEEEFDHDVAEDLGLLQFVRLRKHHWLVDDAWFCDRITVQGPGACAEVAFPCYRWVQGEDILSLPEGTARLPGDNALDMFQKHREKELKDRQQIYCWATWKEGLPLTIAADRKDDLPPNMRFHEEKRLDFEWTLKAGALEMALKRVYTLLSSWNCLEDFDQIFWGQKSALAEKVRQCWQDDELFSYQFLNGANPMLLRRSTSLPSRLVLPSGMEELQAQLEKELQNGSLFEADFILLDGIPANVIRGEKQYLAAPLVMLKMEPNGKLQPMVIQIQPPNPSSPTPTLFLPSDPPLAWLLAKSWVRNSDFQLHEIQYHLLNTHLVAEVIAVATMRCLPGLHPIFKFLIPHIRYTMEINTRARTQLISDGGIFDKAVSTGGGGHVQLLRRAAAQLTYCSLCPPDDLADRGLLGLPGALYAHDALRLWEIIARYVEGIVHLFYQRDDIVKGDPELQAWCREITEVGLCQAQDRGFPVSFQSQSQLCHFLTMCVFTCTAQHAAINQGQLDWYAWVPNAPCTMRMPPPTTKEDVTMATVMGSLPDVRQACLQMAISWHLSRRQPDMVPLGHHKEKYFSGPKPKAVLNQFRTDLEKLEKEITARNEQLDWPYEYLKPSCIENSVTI
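Purified human 12hLO at 150 nM in 25 mM Hepes, 0.01% Triton X-100, pH 7.0, preincubated 15 min at room temperature with compound. Reaction started with 40 uM arachidonic acid, 30 min at room temperature. Hydroperoxide measured by Fe-xylenol orange, 573/405 nm absorbance ratio.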
HT1080 IDH1KD tx: qHTS for induction of synthetic lethality in tumor cells producing 2HG: qHTS for the HT-1080-IDH1KD cell line | 360,000 compounds, 2% hits | HT-1080 IDH1 knockdown viability, ATP luminescence, 48 h | Potency, µM (titrated, usually from 46.1 µM), for the others: at the highest dose activity, negative = toxicity, most hits filed as cytotoxic;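 further: potency means the concentration at half of the fitted maximal effect; 0% = DMSO wells and -100% = cell-free medium wells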
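Viability of IDH1-knockdown HT-1080 fibrosarcoma cells was assessed by CellTiter-Glo after 48 h at 37 °C with titrated compound; concentration-effect curves were classified by fit quality and response size.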
TDP1 cell CPT: qHTS for Inhibitors of human tyrosyl-DNA phosphodiesterase 1 (TDP1): qHTS in cells in presence of CPT; chicken DT40 Tdp1-/-;hTDP1 cells + 20 nM CPT, ATP luminescence, 48 h; Potency, µM (titrated, usually from 46.2 µM), inactives show at the highest dose activity change, negative = growth inhibition, actives largely listed as inhibitors; 420,000 compounds, 12% hits; AID 686979, 2013; further: potency means the concentration at half of the fitted maximal effect; nearly all actives have a fitted effect of over 55% in size
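Cell growth measured by CellTiter-Glo luminescence after a minimum 48 h, 37 C compound exposure with 20 nM CPT in Tdp1-knockout DT40 cells stably expressing hTDP1, seeded 400/well; qHTS titration format.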
DT40 TDP1 no CPT: qHTS for Inhibitors of human tyrosyl-DNA phosphodiesterase 1 (TDP1): qHTS in cells in absence of CPT. AID 686978, 2013. 420,000 compounds, 15% hits. Potency, µM (titrated, usually from 46.2 µM), for inactives: at the highest dose activity change, negative = growth inhibition, usual class: inhibitors. DT40 Tdp1-/- hTDP1 cells, no CPT, ATP luminescence, 48 h; further: potency means the concentration at half of the fitted maximal effect; nearly all actives have a fitted effect of over 55% in size
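Readout: luminescence from CellTiter-Glo after 30 min in the dark at RT. Cells: DT40 Tdp1-/- with stable hTDP1, 400/well. Exposure: compounds alone, ≥48 hr, 37 °C.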
IL1B secr inh: qHTS for Inhibitors of Inflammasome Signaling: IL-1-beta AlphaLISA Primary Screen; THP-1 LPS/ATP IL-1B secretion, AlphaLISA, 16 h; hits give low values; AID 743279, 2014; 360,000 compounds, 4.7% hits; activity change, % at 57.5 µM; in the data active means activity change below about -50%; inconclusive means mostly about -30% to -49%
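Secreted IL-1B measured by AlphaLISA bead assay after 16 h compound exposure of THP-1 cells; compounds (final up to 57.5 uM) added 1 h before LPS (250 ng/mL) and ATP (1.25 mM) stimulation; lower signal means less secretion.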
Starred values were filed as active, the others as inactive. Shown is part of a subset that was picked to be rich in hits. Unless noted, the call rests on the fitted dose curve; in most records, active means well fitted curve in the direction sought with a large enough effect; inconclusive means small, poorly fitted or top-dose-only effect, or another doubt; inactive means no such curve, though single readings can be large; an effect the other way counts as inactive or inconclusive. Unless noted, on the % scale 0 is the no-effect control and ±100 the full control effect.

What do the screens show for `Cc1cccc(C(=O)NN(C)c2nc(-c3ccccc3)nnc2C(F)(F)F)c1`?
HT1080NT lethal: 3.2%; ALOX12 inh: -14.1%; HT1080 IDH1KD tx: 1.1%; TDP1 cell CPT: 20.6µM*; DT40 TDP1 no CPT: 2.59µM*; IL1B secr inh: 4.5

What do the screens show for `O=C(CCCn1c(=O)c2cccn2c2ccc(F)cc21)NCc1ccc(Cl)cc1`?
ALOX12 inh: -26.2%; TDP1 cell CPT: inconclusive; DT40 TDP1 no CPT: 20.6µM*

Results for COc1ccc(C)cc1CC(=O)N(Cc1ccco1)C1CCS(=O)(=O)C1 (configuration not stated) ?
ALOX12 inh: -25.5%

How did C=CCSc1nc2ccccc2n1C(=O)/C=C/c1ccc(OC)c(OC)c1 do in these assays?
HT1080NT lethal: inconclusive; ALOX12 inh: -4.1%; HT1080 IDH1KD tx: 2.51µM*; TDP1 cell CPT: 5.01µM*; DT40 TDP1 no CPT: 3.55µM*; IL1B secr inh: -101.8*

What do the screens show for `COc1ccc(C2CC(=O)Nc3c2c(C)nn3-c2ccc(C)cc2)cc1OC` (configuration not stated)?
ALOX12 inh: 6.1%

What do the screens show for `CC(=O)c1c(C)oc2c1cc(NS(=O)(=O)c1ccc(Cl)c(C)c1)c1ccccc12`?
ALOX12 inh: -21.1%; TDP1 cell CPT: inconclusive; DT40 TDP1 no CPT: inconclusive

What do the screens show for `Cc1cccc(NC(=O)CCc2ccc(N3C(N)=NC(N)=NC3(C)C)cc2)c1`?
HT1080NT lethal: 1.03µM*; ALOX12 inh: 17.5%; HT1080 IDH1KD tx: 0.461µM*; TDP1 cell CPT: 0.326µM*; DT40 TDP1 no CPT: 0.366µM*; IL1B secr inh: 4.7

Results for Cc1cc2nn(CC(=O)N3CCCC3)c(=O)n2c(N2CCc3ccccc3C2)n1 ?
ALOX12 inh: 5.4%

How did COc1ccc(NC(=O)Cn2c(=O)c(-c3noc(C)n3)c3n(c2=O)CCCC3)cc1OC do in these assays?
ALOX12 inh: 12.1%

Results for Cc1cccc(CN2CCCC(c3nc(C(C)C)no3)CCNC(=O)CC2)c1 (configuration not stated) ?
ALOX12 inh: 38.7%

Results for CCCNC(=O)c1ccc(COc2ccc(C(C)(C)C)cc2)o1 ?
HT1080NT lethal: inconclusive; ALOX12 inh: -0.8%; HT1080 IDH1KD tx: -18.9%; TDP1 cell CPT: inconclusive; DT40 TDP1 no CPT: 13µM*; IL1B secr inh: -68.8*

How did O=C(NCc1ccccc1)C(c1ccc(-c2ccccc2)cc1)N1CCN(c2ccccc2F)CC1 (configuration not stated) do in these assays?
HT1080NT lethal: -5.4%; ALOX12 inh: 12.8%; HT1080 IDH1KD tx: 1.6%; TDP1 cell CPT: 18.4µM*; DT40 TDP1 no CPT: inconclusive; IL1B secr inh: -7.8

What do the screens show for `O=C(Cc1coc2ccc3ccccc3c12)Nc1nnc(C2CC2)s1`?
HT1080NT lethal: -21.0%; ALOX12 inh: -14.4%; HT1080 IDH1KD tx: inconclusive; TDP1 cell CPT: inconclusive; DT40 TDP1 no CPT: 23.1µM*; IL1B secr inh: 28.8
